# Sampled rows, rich in hits. Any-hit rate of the full collection: about 1.2%.
# FH mod = Identification of activators of human fumarate hydratase by quantitative high-throughput screening | Potency, µM (top dose mostly 79.9 µM), inactives show at the top dose activity change, negative = inhibition, usual class: inhibitors | Fumarate hydratase, mitochondrial (Homo sapiens), P07954 | FH coupled MDH/diaphorase resazurin fluorescence, 15 min | actives 0.22% (n = 54,000); further: the screen sought activators but most active calls are inhibition curves; nearly all actives have a fitted effect of over 45% in size
# Target sequence (P07954 whole entry, looked up): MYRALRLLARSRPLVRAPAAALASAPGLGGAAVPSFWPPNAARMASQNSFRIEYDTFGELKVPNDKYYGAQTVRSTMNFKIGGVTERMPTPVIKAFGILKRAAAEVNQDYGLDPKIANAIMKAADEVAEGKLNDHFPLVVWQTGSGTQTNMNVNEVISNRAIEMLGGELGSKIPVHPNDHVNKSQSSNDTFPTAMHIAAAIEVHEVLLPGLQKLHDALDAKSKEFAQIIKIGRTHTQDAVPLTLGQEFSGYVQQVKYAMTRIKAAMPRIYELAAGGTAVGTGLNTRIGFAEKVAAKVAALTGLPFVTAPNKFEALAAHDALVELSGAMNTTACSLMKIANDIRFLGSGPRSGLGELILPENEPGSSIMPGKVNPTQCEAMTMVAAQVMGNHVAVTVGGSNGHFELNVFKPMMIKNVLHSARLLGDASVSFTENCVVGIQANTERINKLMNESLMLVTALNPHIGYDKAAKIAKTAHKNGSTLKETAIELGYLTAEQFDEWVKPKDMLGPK
# p53null 32C kill = qHTS Screen for Compounds that Selectively Target Cancer Cells with p53 Mutations: Cytotoxicity of p53 Null Cells at the Permissive Temperature; H1299-neo p53 null cells, ATP luminescence, 24 h, 32C; Potency, µM (titrated, usually from 46.1 µM), inactives show top-dose activity change, negative = cytotoxicity, hits mostly cytotoxic; actives 0.62% (n = 55,000); AID 903, 2007;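 further: 0% = DMSO only and -100% = full killing by 100 µM tamoxifen; nearly all actives have a fitted effect of over 55% in size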
#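 ATP-content luminescence in p53-null H1299-neo cells after 24 h compound exposure (up to 46 uM) at 32C permissive temperature; 0% and 100% killing set by DMSO and 100 uM tamoxifen; Hill-equation AC50.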
# p53null 39C kill = qHTS Screen for Compounds that Selectively Target Cancer Cells with p53 Mutations: Cytotoxicity of p53 Null Cells at the Nonpermissive Temperature; H1299 p53-null (neo) cells, 39C, ATPlite viability, 24 h; Potency, µM (top dose mostly 46.1 µM), inactives show at the top dose activity, negative = cell killing, usual class: cytotoxic; actives 0.97% (n = 55,000);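 further: 0% = DMSO only and -100% = full killing by 100 µM tamoxifen; nearly all actives have a fitted effect of over 50% in size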
#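 H1299 lung cancer cells, p53-null (H1299-neo) or expressing p53 A138V (H1299-p53A138V), were plated overnight at 37C, then exposed to compounds at up to 46 uM for 24 hr at 39C. Viability was read by ATP-based luminescence.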
# Active calls of the source: *; ? = inconclusive; · = not tested or not shown; ! = not active in a repeat; [ ] = remark or other dose. The call rests on the fitted dose curve; in most records, active means well fitted curve in the direction sought with a large enough effect; inconclusive means small, poorly fitted or top-dose-only effect, or another doubt; inactive means no such curve, though single readings can be large; an effect the other way counts as inactive or inconclusive. Unless noted, on the % scale 0 is the no-effect control and ±100 the full control effect; potency means the concentration at half of the fitted maximal effect.
SMILES,FH mod,p53null 32C kill,p53null 39C kill
COc1ccc(N2Cc3cccc(C(=O)Nc4ccc(C(C)C)cc4)c3C2=O)cc1,6%,?,4µM*
CCCOc1ccc(CNC(=O)C2CCN(c3nc4ccccc4nc3C(F)(F)F)CC2)cc1,2%,0%,16%
CC(C)(N)C(=O)N[C@H](COCc1ccccc1)C(=O)N1CCC2(CC1)CN(S(C)(=O)=O)c1ccccc12,17%,·,·
Oc1ccc2ccccc2c1SSc1c(O)ccc2ccccc12,35µM*!,·,·
COc1ccc2[nH]cc(CCNC(=O)Nc3cc(C)cc(C)c3)c2c1,?,11%,20µM*
O=Nc1ccc2oc(=O)ccc2c1,1µM*,·,·
Cc1c(Cl)cccc1NC(=O)c1cc(-c2ccc3c(c2)OCO3)on1,·,0%,-7%
CCc1cncnc1N1CCN(Cc2nc3ccc(C(F)(F)F)cc3[nH]2)CC1,3%,·,·
O=S(=O)(NCC1CC1)c1ccc(Nc2nccc(N3CCCc4cc(O)ccc43)n2)cc1,-19%,·,·
CCC(=O)O[C@]1(C(=O)CCl)[C@@H](C)C[C@H]2[C@@H]3C[C@H](F)C4=CC(=O)C=C[C@]4(C)[C@@]3(F)[C@@H](O)C[C@@]21C,-8%,·,·
CCOc1ccc(NC(=O)CSc2oc(-c3cccs3)nc2S(=O)(=O)c2ccc(Cl)cc2)cc1,0%,-10%,?
Cc1ccc(CSc2nc3ccncc3n2Cc2nc(-c3ccccc3C)oc2C)cc1,-22%,7.9µM*,6.3µM*
Clc1ccc(C(c2ccccc2)c2c[nH]c3ccccc23)s1 (stereo unspecified),?,7%,-9%
CCCN1C(C(=O)c2ccccc2)=C(OC(=O)COc2ccc(C)cc2)c2ccccc2S1(=O)=O,-12%,-18%,32µM*
CCN(CC)CCOC(=O)c1ccc(NC(=O)CSc2cc(=O)n(CC)c3ccccc23)cc1,-26%,4%,2.5µM*
CS(=O)(=O)c1ccc(-c2nnc(/C=C/c3nnc(-c4ccc(C#N)cc4)o3)n2-c2ccccc2Cl)nc1,1%,·,·
Cc1cccc(OC(=O)c2cc(-c3ccc4c(c3)OCCO4)on2)c1C,-25%,16µM*,32µM*
O=C(Nc1cccc(Br)c1)Nc1nc2c(s1)CCCCCC2,-11%,4%,?
COc1ccc(/C=C/C(=O)Nc2ccc3nc(N4CCCCC4)cc(C)c3c2)cc1OC,?,-7%,-3%
C[C@@H]1O[C@@H](O[C@@H]2[C@@H](O)[C@@H](O[C@]3(CO)O[C@H](CO)[C@@H](O)[C@@H]3OC(=O)/C=C/c3ccc(O)cc3)O[C@H](CO)[C@H]2OC(=O)/C=C/c2ccc(O)cc2)[C@H](O)[C@H](O)[C@H]1O[C@@H]1O[C@@H](C)[C@H](O[C@@H]2OC[C@](O)(CO)[C@H]2O)[C@@H](O)[C@H]1O,2%[20.6 µM],·,·
COc1ccc(CNC(=O)CN2C(=O)CSc3ccc(S(=O)(=O)N4CCCC4)cc32)cc1,1%,-6%,-21%
Cc1cc(C(=O)NOCCO)c(Nc2ccc(I)cc2F)n(C)c1=O,5%,·,·
Cc1ccc(CCn2c3c(c4cc(Cl)ccc42)CN(C)CC3)cn1,6%[53.3 µM],·,·
Cc1cccc(Cn2nnc3c2C(=O)c2ccccc2C3=O)c1,·,8%,18%
CCN(c1ccccc1)S(=O)(=O)c1nnc(NC(=O)c2cccs2)s1,-3%,1.3µM*,1µM*
SMILES,FH mod,p53null 32C kill,p53null 39C kill
COc1cccc(NC(=O)c2oc3ccccc3c2NC(=O)c2ccc(OC(C)C)cc2)c1,-16%,16µM*,13µM*
CCCCN(C)CC(O)Cn1cc(/C=C/C(=O)c2ccc(Br)cc2)c2ccccc21 (stereo unspecified),-11%,?,13µM*
CC1(C)OC(=O)Nc2ccc(Br)cc21,-3%[53.3 µM],·,·
C=C1C(OC(C)=O)CCC2(C)CC3(OC)OC(=O)C(C)=C3CC12 (stereo unspecified),7%[53.3 µM],·,·
CC(O)CCc1ccc(O[C@@H]2O[C@H](CO)[C@@H](O)[C@H](O)[C@H]2O)cc1 (stereo partly specified),3%[53.3 µM],·,·
Cc1ccnc(NC(c2cccc(O)c2)c2ccc3ccc(C)nc3c2O)c1 (stereo unspecified),3%,-8%,-7%
COc1ccc(-n2nc3c(N4CCCC(C(=O)NCCc5ccccc5C)C4)nnc(C)c3c2C)cc1 (stereo unspecified),?,-6%,-7%
Cc1cc(C)c(NC(=O)N(Cc2ccc3c(c2)Cc2ccccc2-3)C2CCCCCC2)c(C)c1,-1%,·,·
CC(Sc1nc2ccccc2n1C)C(=O)NC(c1ccccc1)c1ccccc1 (stereo unspecified),·,0%,-12%
CCOc1ccc(/C=C/C(=O)Nc2ccc3nc(N(CC)CC)cc(C)c3c2)cc1OC,?,6%,3%
CCOc1ccc(-c2oc3ccc(C)cc3c(=O)c2O)cc1,6%,-9%,-26%
NC(=O)c1ccc(I)c([N+](=O)[O-])c1,1%[53.3 µM],·,·
CC(=O)N1CCCc2cc(S(=O)(=O)N(CCN(C)C)Cc3ccccc3)ccc21,1%,-10%,10µM*
COc1cccc(NC(=O)c2oc3ccccc3c2NC(=O)c2cc3ccccc3o2)c1,-21%,-9%,?
COc1ccc(OC)c(NC(=O)c2noc3c2CCCC3)c1,-20%,-6%,-15%
C/C(=N\Nc1nc2ccccc2[nH]1)c1cc2ccccc2o1,·,10µM*,?
CC(C)c1ccc(Nc2c(-c3ccccc3O)nc3cnccn23)cc1,?,34%,25µM*
COc1ccc(C(=O)Nc2ccc(NC(=O)c3cccs3)cc2)cc1OC,28µM*[activator],-3%,9%
COc1ccc(C(=O)Nc2ccc3c(c2)OCCO3)cc1,·,11µM*,11µM*
C=CC1C(OC2OC(CO)C(O)C(O)C2O)OC=C(C(=O)OC)C1CC(=O)OCC1C(C)C(O)CC1C(CO)COC(=O)CC1C(C(=O)O)=COC(OC2OC(CO)C(O)C(O)C2O)/C1=C\C (stereo unspecified),6%[20.6 µM],·,·
CN1CCc2nc(C(=O)N[C@@H]3C[C@@H](C(=O)N(C)C)CC[C@@H]3NC(=O)C(=O)Nc3ccc(Cl)cn3)sc2C1,3%,·,·
CCOc1ccc(CCNC(=O)CCCn2c(=O)c3cccn3c3ccccc32)cc1,-4%,7%,2%
Oc1cc(O)cc(/C=C/c2ccc(O)c(O)c2)c1,3.5µM*!,·,·
COc1ccc(C2c3c(-c4ccccc4O)n[nH]c3C(=O)N2CCc2ccccc2)cc1 (stereo unspecified),-25%,44%,?
O=C(O)CSc1cc(NS(=O)(=O)c2ccc(Br)cc2)c2ccccc2c1O,16µM*,·,·

# Bioassay records: PubChem, National Center for Advancing Translational Sciences (NCATS)
